# Measured values published in PMC5540273 (PLoS ONE, 2017).
# Several values for one entry are separate records, joined by “and”; a condition that tells them apart may be missing. Equal entries are not always repeated. Where two headings read alike, the source gives them in different places.
# Experiments:
# BLK = conditions: concentration: 1 μM, replicates: in singlicate, n = 1
# BMPR1A = conditions: concentration: 1 μM, replicates: in singlicate; n = 1
# BMPR1B = conditions: concentration: 1 μM, replicates: in singlicate; n = 1
# BMPR2 = conditions: concentration: 1 μM, replicates: in singlicate, n = 1
# BMX = conditions: concentration: 1 μM, replicates: in singlicate; n = 1
# BRAF = conditions: concentration: 1 μM, replicates: in singlicate, n = 1
# BRK = test system: T1, BRK; conditions: concentration: 1 μM, replicates: in singlicate, n = 1
# T1 construct: gene PTK6
# BRSK1 = conditions: concentration: 1 μM, replicates: in singlicate, n = 1
# BRSK2 = conditions: concentration: 1 μM, replicates: in singlicate, n = 1
# BTK = conditions: concentration: 1 μM, replicates: in singlicate, n = 1
# BUB1 = conditions: concentration: 1 μM, replicates: in singlicate, n = 1
# CAMK1B = conditions: concentration: 1 μM, replicates: in singlicate, n = 1
# CAMK1D = conditions: concentration: 1 μM, replicates: in singlicate, n = 1
# CAMK1G = conditions: concentration: 1 μM, replicates: in singlicate, n = 1
# CAMK1 = conditions: concentration: 1 μM, replicates: in singlicate, n = 1
# CAMK2A = conditions: concentration: 1 μM, replicates: in singlicate; n = 1
# CAMK2B = conditions: concentration: 1 μM, replicates: in singlicate; n = 1
# CAMK2D = conditions: concentration: 1 μM, replicates: in singlicate; n = 1
# CAMK2G = conditions: concentration: 1 μM, replicates: in singlicate; n = 1
# CAMK4 = conditions: concentration: 1 μM, replicates: in singlicate, n = 1
# 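Note: KINOMEscan kinase panel screen.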
smiles,measurement,setting,value
Cn1cc(-c2ccc3c(c2)CCN3C(=O)Cc2ccccc2Cl)c2c(N)ncnc21 [GSK2608885],%Inh,BLK,99.2%
same,%Inh,BMPR1A,10%
same,%Inh,BMPR1B,0%
same,%Inh,BMPR2,0%
same,%Inh,BMX,93.2%
same,%Inh,BRAF,90.5%
same,%Inh,BRK,95.3%
same,%Inh,BRSK1,0%
same,%Inh,BRSK2,6%
same,%Inh,BTK,95.6%
same,%Inh,BUB1,25%
same,%Inh,CAMK1B,33%
same,%Inh,CAMK1D,22%
same,%Inh,CAMK1G,13%
same,%Inh,CAMK1,44%
same,%Inh,CAMK2A,0%
same,%Inh,CAMK2B,0%
same,%Inh,CAMK2D,17%
same,%Inh,CAMK2G,34%
same,%Inh,CAMK4,0%
O=C(NCCCN1CCOCC1)c1cccc(Nc2nccc(Nc3ccc(Oc4ccccc4)cc3)n2)c1 [GW663929],%Inh,BLK,95.4%
same,%Inh,BMPR1A,0%
same,%Inh,BMPR1B,0%
same,%Inh,BMPR2,15%
same,%Inh,BMX,54%
same,%Inh,BRAF,0%
same,%Inh,BRK,69%
same,%Inh,BRSK1,6%
same,%Inh,BRSK2,0%
same,%Inh,BTK,51%
same,%Inh,BUB1,28%
same,%Inh,CAMK1B,37%
same,%Inh,CAMK1D,33%
same,%Inh,CAMK1G,0%
same,%Inh,CAMK1,55%
same,%Inh,CAMK2A,3%
same,%Inh,CAMK2B,6%
same,%Inh,CAMK2D,2%
same,%Inh,CAMK2G,0%
same,%Inh,CAMK4,0%
O=C(NCCNc1ccnc(Nc2ccc(F)cc2)n1)Nc1ccccc1F [GSK1379880],%Inh,BLK,6%
same,%Inh,BMPR1A,0%
same,%Inh,BMPR1B,0%
same,%Inh,BMPR2,0%
same,%Inh,BMX,0%
same,%Inh,BRAF,0%
same,%Inh,BRK,6%
same,%Inh,BRSK1,0%
same,%Inh,BRSK2,0%
same,%Inh,BTK,0%
same,%Inh,BUB1,31%
same,%Inh,CAMK1B,0%
same,%Inh,CAMK1D,0%
same,%Inh,CAMK1G,0%
same,%Inh,CAMK1,0%
same,%Inh,CAMK2A,0%
same,%Inh,CAMK2B,0%
same,%Inh,CAMK2D,0%
same,%Inh,CAMK2G,0%
same,%Inh,CAMK4,0%
Fc1ccc(-c2nn3c(OCC(F)(F)F)cccc3c2-c2ccncc2)cc1 [GW514784],%Inh,BLK,43%
same,%Inh,BMPR1A,0%
same,%Inh,BMPR1B,0%
same,%Inh,BMPR2,1%
same,%Inh,BMX,2%
same,%Inh,BRAF,44%
same,%Inh,BRK,1%
same,%Inh,BRSK1,0%
same,%Inh,BRSK2,0%
same,%Inh,BTK,31%
same,%Inh,BUB1,99%
same,%Inh,CAMK1B,0%
same,%Inh,CAMK1D,7%
same,%Inh,CAMK1G,0%
same,%Inh,CAMK1,0%
same,%Inh,CAMK2A,0%
same,%Inh,CAMK2B,0%
same,%Inh,CAMK2D,0%
same,%Inh,CAMK2G,22%
same,%Inh,CAMK4,0%
COc1cc2c(cc1OC[C@@H](O)CO)ncc1c3ccc(C#N)cc3[nH]c21,%Inh,BLK,24%
same,%Inh,BMPR1A,5%
same,%Inh,BMPR1B,0%
same,%Inh,BMPR2,0%
same,%Inh,BMX,0%
same,%Inh,BRAF,0%
same,%Inh,BRK,0%
same,%Inh,BRSK1,0%
same,%Inh,BRSK2,0%
same,%Inh,BTK,0%
same,%Inh,BUB1,94.3%
same,%Inh,CAMK1B,27%
same,%Inh,CAMK1D,0%
same,%Inh,CAMK1G,0%
same,%Inh,CAMK1,0%
same,%Inh,CAMK2A,89%
same,%Inh,CAMK2B,61%
same,%Inh,CAMK2D,84%
same,%Inh,CAMK2G,61%
same,%Inh,CAMK4,0%
c1ccc(-c2cc(-c3c[nH]nc3-c3ccccn3)ccn2)cc1 [GW576604],%Inh,BLK,37%
same,%Inh,BMPR1A,1%
same,%Inh,BMPR1B,0%
same,%Inh,BMPR2,4%
same,%Inh,BMX,3%
same,%Inh,BRAF,0%
same,%Inh,BRK,0%
same,%Inh,BRSK1,0%
same,%Inh,BRSK2,0%
same,%Inh,BTK,0%
same,%Inh,BUB1,34%
same,%Inh,CAMK1B,10%
same,%Inh,CAMK1D,14%
same,%Inh,CAMK1G,0%
same,%Inh,CAMK1,14%
same,%Inh,CAMK2A,0%
same,%Inh,CAMK2B,0%
same,%Inh,CAMK2D,10%
same,%Inh,CAMK2G,30%
same,%Inh,CAMK4,0%
Cl.Cl.Cl.Fc1ccc(-c2ncn(C3CCNCC3)c2-c2ccnc(Nc3ccccc3)n2)cc1 [SB-238039],%Inh,BLK; 1 µM,56% and 27%
same,%Inh,BMPR1A,0%
same,%Inh,BMPR1B,0%
same,%Inh,BMPR2; 1 µM,42% and 11%
same,%Inh,BMX,0%
same,%Inh,BRAF; 1 µM,19% and 0%
same,%Inh,BRK; 1 µM,0% and 19%
same,%Inh,BRSK1; 1 µM,0% and 29%
same,%Inh,BRSK2; 1 µM,7% and 9%
same,%Inh,BTK; 1 µM,0% and 9%
same,%Inh,BUB1; 1 µM,88% and 65%
same,%Inh,CAMK1B; 1 µM,0% and 42%
same,%Inh,CAMK1D; 1 µM,0% and 9%
same,%Inh,CAMK1G; 1 µM,9% and 0%
same,%Inh,CAMK1; 1 µM,7% and 0%
same,%Inh,CAMK2A,0%
same,%Inh,CAMK2B,0%
same,%Inh,CAMK2D,0%
same,%Inh,CAMK2G,0%
same,%Inh,CAMK4; 1 µM,18% and 26%
CSc1ccc(-c2cc3ncnc(SCC(=O)O)c3s2)cc1,%Inh,BLK,10%
same,%Inh,BMPR1A,0%
same,%Inh,BMPR1B,0%
same,%Inh,BMPR2,0%
same,%Inh,BMX,0%
same,%Inh,BRAF,0%
same,%Inh,BRK,4%
same,%Inh,BRSK1,6%
same,%Inh,BRSK2,10%
same,%Inh,BTK,0%
same,%Inh,BUB1,24%
same,%Inh,CAMK1B,0%
same,%Inh,CAMK1D,0%
same,%Inh,CAMK1G,0%
same,%Inh,CAMK1,0%
same,%Inh,CAMK2A,0%
same,%Inh,CAMK2B,0%
same,%Inh,CAMK2D,0%
same,%Inh,CAMK2G,0%
same,%Inh,CAMK4,3%
Cn1ccc2ncnc(Oc3ccc(NC(=O)Nc4ccncc4)c(Cl)c3)c21,%Inh,BLK,0%
same,%Inh,BMPR1A,1%
same,%Inh,BMPR1B,0%
same,%Inh,BMPR2,20%
same,%Inh,BMX,0%
same,%Inh,BRAF,0%
same,%Inh,BRK,0%
same,%Inh,BRSK1,0%
same,%Inh,BRSK2,0%
same,%Inh,BTK,0%
same,%Inh,BUB1,11%
same,%Inh,CAMK1B,0%
same,%Inh,CAMK1D,0%
same,%Inh,CAMK1G,0%
same,%Inh,CAMK1,0%
same,%Inh,CAMK2A,0%
same,%Inh,CAMK2B,0%
same,%Inh,CAMK2D,0%
same,%Inh,CAMK2G,0%
same,%Inh,CAMK4,7%
